# Assay outcomes (PubChem)
# Most compounds without a hit are left out; they make up all but 2% or so of the library.
# 697 NFkB inh: inhibitors of PMA/ionomycin-induced NF-kB reporter, 697 cells, primary screen, B-cell NF-kB inhibitor project, cell-based, luminescence, uHTS. 0.33% of 330,000 active. AID 435022, 2010. 697 B-cell NF-kB luciferase reporter, 16 h. inhibition, % at 4 µM; in the data active = inhibition above about 35%
# Jurkat NFkB inh: inhibitors of induced NF-kB luciferase reporter, primary screen, TCR NF-kB activation inhibitor project, cell-based, luminescence, uHTS; inhibition, % at 4 µM; 0.53% of 330,000 active; Jurkat, PMA/ionomycin-induced NF-kB luciferase reporter; in the data active = inhibition above about 50%
# Shn3 inh set2: reduction of Shn3 3'UTR firefly luciferase signal, primary screen, Schnurri-3 inhibitor project, cell-based, Clone20 osteoblasts, set 2; Clone20 osteoblast Shn3 3'UTR firefly luciferase, 24 h; inhibition, % at 12.5 µM; 0.52% of 360,000 active; AID 588674, 2011;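 active = mean inhibition of at least 75% with every replicate also reaching 75%; inconclusive = mean inhibition at least 75% but some replicate below; inactive = mean inhibition below 75%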;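 also: 0% = median of neutral control wells and 100% = pilot-screen positive control compound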
# Calb FLC: C. albicans growth inhibition with fluconazole, primary screen, CaCi-2 strain, Alamar Blue fluorescence; 0.57% of 300,000 active; C. albicans CaCi-2 (fluconazole-resistant clinical isolate) + fluconazole, 48 h; growth inhibition, % (no concentration beside the values);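 active = growth inhibition above about 58% in most replicates, limit read from the data, passing the limit was not always enough; inconclusive = exactly half the replicates above a set limit; inactive = most replicates below a set limit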;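 also: all wells also contain fluconazole at 8 µg/ml as a sub-toxic cotreatment; 0% = median of DMSO wells and 100% = median of geldanamycin control wells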
# Beta apoptosis: inhibitors of cytokine-induced beta cell apoptosis, primary screen, luminescence; INS-1E cytokine-induced death, ATP luminescence, 48 h; percent of positive-control rescue, neutral wells zero; protection from apoptosis, % (no concentration beside the values); 0.8% of 300,000 active; AID 435005, 2010;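 active = Every replicate reaches about 75%, or at least half do and their mean reaches it too, limit read from the data; inconclusive = At least half of replicates reach the limit but their mean does not; inactive = Under half of replicates reach the limit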;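 also: 0% = cytokine-treated negative control wells and 100% = positive control rescue; higher means more ATP so stronger rescue from cytokine killing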
# Jurkat NFkB conf: PMA/ionomycin-induced NF-kB reporter inhibitors, Jurkat retest, confirmation, T-cell NF-kB inhibitor project, cell-based, luminescence, single concentration | 27% of 2,700 active | shares compounds with Jurkat NFkB inh | inhibition, % at 4 µM | AID 435020, 2010 | Jurkat NF-kB luciferase, 16 h;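 active = inhibition reaching about 45% at 4 µM in either replicate, limit read from the data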;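 also: plate controls were PMA/ionomycin stimulated DMSO wells for no effect and unstimulated DMSO wells for full effect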
# Starred values were filed as active, the others as inactive; ? = inconclusive; . = not tested or not shown.
SMILES,697 NFkB inh,Jurkat NFkB inh,Shn3 inh set2,Calb FLC,Beta apoptosis,Jurkat NFkB conf
Cc1ccc(C2C=C(c3ccccc3OC(F)F)Nc3ncnn32)cc1 (stereo unspecified),5,-11,4,-5,-1,.
CC(C)(C)C(CN1CCCC1)OC(=O)c1ccccc1 (stereo unspecified),8,-3,0,3,0,.
COCCNC(=O)c1noc2c1CCc1cc(OC)ccc1-2,-41,-66,-115,?,10,.
COc1ccc(C(=O)NCC(c2ccco2)N2CCc3ccccc32)cc1 (stereo unspecified),-65,63*,19,0,5,23
COc1cc2c(c(OC)c1OC)-c1ccc(OC)c(=O)cc1C(NC(C)=O)CC2 (stereo unspecified),-149,63*,-37,8,.,60*
O=C(CNc1cccc2ccccc12)N/N=C/c1ccc[nH]1,8,59*,0,0,7,-3
CCc1ccc(Nc2ncc3c(n2)CC(C)CC3=O)cc1 (stereo unspecified),-164,-172,-93,32,-3,-91
CCC(O)C1CCN(C(=O)c2cc(COc3ccc4ncccc4c3)on2)CC1 (stereo unspecified),-6,56*,88*,-6,106*,67*
Cc1cccc(OCC(O)Cn2c(=N)n(Cc3ccccc3)c3ccccc32)c1 (stereo unspecified),-42,62*,52,0,1,18
Cc1cc(C(=O)Nc2sc3c(c2C#N)CCC(C)C3)cs1 (stereo unspecified),-114,-165,-63,-2,6,-108
N=c1ccn(CC(=O)c2ccc(-c3ccccc3)cc2)cc1,10,58*,63,-2,134*,46
C=CCn1c(SCc2c(C)noc2C)nc2cc(C(=O)O)ccc2c1=O,2,8,9,26,-2,.
Cc1cc2[nH]c(=O)c(=O)[nH]c2cc1S(=O)(=O)Nc1cccc(F)c1,-16,6,-14,5,-1,.
CCCCNc1c(-c2ccc(SC3CCCCC3)c(OC)c2)nc2ccc(C)cn12,6,12,72,.,19,.
CCOC(=O)COc1ccc(/C=C/[N+](=O)[O-])c(OCC(=O)OCC)c1,-2,2,73,-11,10,.
Cc1c(C(C)(C)C)sc(=NC(=O)c2ccccc2O)n1C,-226,-193,-6,5,8,-113
CC(C)c1nc(SCC(=O)Nc2ccc(N(C)C)cc2)c2ccccc2n1,-3,10,24,-3,.,.
O=C(Nc1nc2c(s1)CCCC2)c1ccc(Br)s1,-221,-190,5,-22,20,-105
CN(C)CCCNc1cc(O)c2ncccc2c1,17,56*,-5,.,2,25
COCCn1c(C)nnc1SCC(=O)NNC(=O)c1ccc(Cl)cc1,10,10,4,-2,-5,.
COc1ccc(-c2nc(CS(=O)(=O)CC(=O)NCCCN3CCN(C)CC3)c(C)o2)cc1,-61,-14,-13,1,-5,.
CCOc1ccc(NC(=O)c2cc3c(C)nc4ccccc4c3o2)cc1,-69,60*,25,8,13,41
Cn1nnc2cc(C(=O)NC(C)(C)C)ccc21,-5,5,1,-4,-2,.
COc1ccccc1/C=N/Nc1cc(C)nc(N2CCOCC2)n1,9,6,-42,-4,-8,.
Cc1cccc(C(=O)CC(=O)c2cc(Cl)ccc2O)c1,-37,7,32,98*,44,.
SMILES,697 NFkB inh,Jurkat NFkB inh,Shn3 inh set2,Calb FLC,Beta apoptosis,Jurkat NFkB conf
O=C(Nc1nc(-c2ccccc2)cs1)c1ccc(N2CCOCC2)c([N+](=O)[O-])c1,12,52*,82,13,5,57*
CCOc1ccc(S(=O)(=O)N2CCC(C(=O)OC(C)C(=O)NC3CCCCC3C)CC2)cc1 (stereo unspecified),18,16,-5,.,-7,.
COc1ccc(NC(=O)c2sc3nc(C)cc(C)c3c2N)cc1,-78,-54,-104,6,7,.
CCCCC(=O)NC(c1ccc(Cl)cc1)c1ccc2cccnc2c1O (stereo unspecified),-18,51*,86*,97*,97*,80*
COc1ccc(NC(=O)C2(C)CCN2CCOc2ccccc2)cc1OC (stereo unspecified),.,.,-2,.,.,.
COc1cccc(N2CCN(c3ncnc4c3[nH]c3ccccc34)CC2C)c1 (stereo unspecified),16,54*,.,-2,58,79*
O=[N+]([O-])c1ccccc1OCc1nc(-c2cccs2)no1,-166,-162,-85,26,.,-121
N/C(=N\C(=S)Nc1ccc2c(c1)OCO2)c1ccccc1,.,.,-22,.,.,.
O=C(C[C@H]1C[C@@H]2c3cc(NC(=O)c4cccnc4)ccc3O[C@@H]2[C@H](CO)O1)NCc1ccncc1,.,.,-4,.,.,.
COc1cc(C(=O)OCCCc2cc3ccccc3c(=O)o2)cc(OC)c1OC,7,22,-51,.,3,.
Oc1cccc2ccc(/C=C/c3cccs3)nc12,-177,-189,-9,38,22,-146
COc1ccc(S(=O)(=O)N(Cc2ccco2)Cc2cc3ccccc3[nH]c2=O)cc1,-3,5,31,4,.,.
Cc1ccc(CCC(=O)Nc2ncc(Cc3cccc(Cl)c3Cl)s2)o1,-140,72*,17,2,.,0
c1ccc(CSc2ccc(-c3ccccn3)nn2)cc1,-187,-160,-21,1,87*,-87
COc1cc(/C=C2/SC(=Nc3ccc(O)cc3)NC2=O)ccc1O,-83,59*,0,6,34,39
O=C(NCC(=O)N1CC=C(c2ccccc2)CC1)c1ccc(OC(F)F)cc1,-3,0,15,.,13,.
O=C(/C=C/c1ccccc1)NCc1cccnc1,-4,-2,-12,-6,-1,.
COc1ccc(C2=NOC(C(=O)NCc3cccs3)C2)cc1OC (stereo unspecified),-99,50*,.,8,-8,44
Cc1ccc(C(=O)NN(C)c2nc3ccccc3nc2C(F)(F)F)cc1,-43,56*,18,-6,.,33
C[C@@H]1CN([C@H](C)CO)C(=O)CCCn2nncc2CO[C@H]1CN(C)S(=O)(=O)c1ccccc1F,.,.,-2,.,.,.
COc1cccc([C@@H]2Oc3ccc(OC)cc3C(=O)[C@H]2O)c1,-140,-157,-69,4,20,-98
CCCC1=Nc2cc(C(=O)NCCCOCC)ccc2Sc2ccccc21,-179,57*,17,1,32,51*
CCOc1cc(CNc2ccc3c(c2)OCCO3)cc(Br)c1OC,3,59*,51,-3,17,15
CC(=O)C1=CCC(c2ccc(Cl)cc2)N(S(=O)(=O)c2ccccc2C)C1 (stereo unspecified),.,.,3,.,.,.
Cc1cc(C)c2c(N)c(C(=O)Nc3ccc(F)cc3)sc2n1,-154,-155,-46,2,.,-32
